From PubChem BioAssay (NCATS)
Records with an inconclusive call do not appear. Unmarked numbers belong to inactive results. Active and inactive are the calls of the source. Calls follow the shape of the dose curve; as a rule, active = well fitted cell-killing curve with a large enough effect; inconclusive = small, poorly fitted or top-dose-only effect; inactive = no such curve, though single readings can be large or run the other way.

assay: qHTS of pediatric cancer cell lines to identify multiple opportunities for drug repurposing: Primary screen for OHS-50 cells (AID 1347103); settings: OHS-50 osteosarcoma viability, CellTiter-Glo luminescence, 48 h; series mostly up to 57.3 µM; activity change, negative = cytotoxic: at the top concentration; also: nearly all actives have a fitted effect of over 40% in size
Source text: Drug repurposing or repositioning has been offered as a strategy for drug development in oncology programs. This approach has special potential for childhood cancers and other rare or orphan diseases, where the expected return on new drug development has been a disincentive to pharmaceuticals.
In this project we exploit the poly-pharmacology of drugs to discover new indications via phenotypic screening of a panel of 19 well-characterized cell lines derived from solid tumors seen in children and adolescents. The goal is to identify approved drugs with previously unrecognized anticancer properties that has the potential to reveal new mechanisms and biological processes involved in carcinogenesis or drug resistance. We employed a titration-based paradigm (quantitative high-throughput screening or qHTS), where all compounds were tested at multiple concentrations for their effect on cell viability. Concentration-response curves (CRCs) were derived directly from the primary screen, and both potency and efficacy values were used to identify compounds with robust bioactivity profiles. We screened the NIH Chemical Genomics Center (NCGC) Pharmaceutical Collection (NPC) and Mechanism Interrogation Plate (MIPE) small molecule collections of approved and investigational compounds against these cell lines; and measured metabolically active cells after 48 hours of compound treatment as a proxy for cell viability.
Assay Submitter: Nathalia J. Martinez, National Center for Advancing Translational Sciences, National Institutes of Health, Rockville, MD, USA; email: natalia.martinez@nih.gov
[1] Shen, M et al. Quantitative high-throughput phenotypic screening of pediatric cancer cell lines identifies multiple opportunities for drug repurposing. Oncotarget 2017 Dec 19;9(4):4758-4772. PMID 29435139.
The cells were obtained from University of North Carolina (UNC), Pediatric Preclinical Testing Program (PPT), and Coriell Institute (CI).
qHTS cell viability assay:
Cells were assayed in growth media at a density of 500-1,000 cells/well. Five microliters of cells were dispensed into 1,536-well, white, solid-bottom, TC-treated plates (Greiner Bio One) using a multidrop dispenser and incubated at 37 degrees C, 5% CO2, under a humidified atmosphere for 5 hours. Twenty-three nanoliters of compounds and controls (neutral control DMSO or positive control bortezomib at final concentration of 2.3 µM) were subsequently transferred by Kalypsys pintool. For primary screens, the MIPE collection was tested at 11-point dilutions (final concentrations range from 0.78 nM to 46 µM) and the NPC collection at 8-point dilutions (final concentrations range from 0.59 nM to 46 µM). Compounds tested in follow-up screens were assayed at 11-point dilutions. Cells were incubated for 48 hours, followed by addition of 3 µL of CellTiter-Glo (Promega). After a 15 min incubation at room temperature, samples were analyzed for luminescence intensity using a ViewLux High-throughput CCD imager equipped with clear filters.
Potency is read from the fitted curve at half-maximal effect.

Structure (SMILES)	activity change, negative = cytotoxic	Potency
OC1(c2ccccc2)CCNCC1	3.43%	–
CC(=O)N1CCN(c2ccc(O)cc2)CC1	-13.5%	–
CCOc1c(N2CCOCC2)cnn(C)c1=O	12.8%	–
CC(C(=O)O)c1ccc(/C=C2\CCCCC2=O)cc1 (stereo not given)	23.2%	–
CN1CCC(Nc2ncc3ncnc(Nc4ccc(F)c(Cl)c4)c3n2)CC1	–	27.6 µM (active)
CSc1ccc(/C=C2/C(C)=C(CC(=O)O)c3cc(F)ccc32)cc1	5.36%	–
CCOc1ccccc1OCC1CNCCO1 (stereo not given)	6.55%	–
CCOC(=O)OCC/C(SC(=O)OCC)=C(\C)N(C=O)Cc1cnc(C)nc1N	14.7%	–
CCO[C@H](Cc1ccc(OCCc2ccc(OS(C)(=O)=O)cc2)cc1)C(=O)O	17%	–
CC(C)(Oc1ccc(Cl)cc1)C(=O)OCCCOC(=O)C(C)(C)Oc1ccc(Cl)cc1	6.14%	–
CCOC(=O)Oc1ccc(CCNC(=O)[C@H](CCSC)NC(C)=O)cc1OC(=O)OCC	6.4%	–
COc1cc2nc(Cl)nc(N)c2cc1OC	-14.3%	–
NS(=O)(=O)c1cc2c(cc1Cl)CN(C1CCCCC1)C2=O	-1.13%	–
O=C(CCCCC(=O)Nc1c(I)cc(I)c(C(=O)O)c1I)Nc1c(I)cc(I)c(C(=O)O)c1I	12.7%	–
CN(C)C(=O)CNC(=O)Cc1ccccc1	-8.44%	–
OCc1c[nH]c2ccccc12	-19.6% [at 116 µM]	–
OC1(c2ccc(Cl)cc2)CCNCC1	-2.64%	–
CN1[C@@H]2CC[C@H]1CC(NC(=O)n1c(=O)[nH]c3ccccc31)C2 (stereo not given in full)	17.3%	–
CCN(CC)CC(=O)Oc1ccc(NC(C)=O)cc1	8.49%	–
CC(C)OP(=O)(CP(=O)(OC(C)C)OC(C)C)OC(C)C	11.1%	–

Structure (SMILES)	activity change, negative = cytotoxic	Potency
Cc1cc(O)c(C)c(C)c1O	17%	–
COC(=O)c1cc(Cl)ccc1NS(=O)(=O)C(F)(F)F	-6.74%	–
O=C(O)Cn1c(=O)n(Cc2ccc(Br)cc2F)c(=O)c2ccc(Cl)cc21	25.6%	–
COc1ccc(OC(=O)N(CC(=O)O)Cc2ccc(OCCc3nc(-c4ccccc4)oc3C)cc2)cc1	-19%	–
Cc1[nH]cnc1-c1ccc(Cl)cc1	-3.85%	–
CC(=O)Oc1ccc(C2(c3ccc(OC(C)=O)cc3)Oc3ccccc3NC2=O)cc1	–	12.3 µM (active)
CCOC(=O)c1ccc(OCCN2C[C@H](O)[C@@H](O)[C@H](O)[C@H]2CO)cc1	7.32%	–
O=C(O)C(=O)Nc1cccc(-c2nn[nH]n2)c1	6.51%	–
COC(=O)/C=C(/C)N	20.2%	–
O=C1CC(c2ccc(Cl)cc2)CC(=O)N1	18.6%	–
COCCc1ccc(OCC2CO2)cc1 (stereo not given)	-6.86%	–
O=C(O)CCCC[P+](c1ccccc1)(c1ccccc1)c1ccccc1	-3.76%	–
CO/N=C(/C(=O)N[C@@H]1C(=O)N2C(C(=O)O)=C(Cn3nnc(C)n3)CS[C@H]12)c1csc(N)n1	12.9%	–
Nc1nc2ccccc2n1Cc1ccc(F)cc1	–	17.4 µM (active)
CCOC(=O)[C@H](CCc1ccccc1)N[C@@H](C)C(=O)N(CC(=O)O)C1Cc2ccccc2C1	3.15%	–
O=C(O)c1[nH]n(-c2ccc(S(=O)(=O)O)cc2)c(=O)c1N=Nc1ccc(S(=O)(=O)O)cc1	10.3%	–
COC(=O)c1ccc(NC(C)=O)cc1OC	-2.91%	–
CCCCCCCC(=O)[O-].CCCCCCCC(=O)[O-].[Zn+2]	7.02%	–
CCS(=O)(=O)c1ccc(OC)c(C(=O)OC)c1	13.3%	–
O=C(Oc1ccccc1)c1cccc(C(=O)Oc2ccccc2)c1	16.4% [at 116 µM]	–
